About 210 (19%) of roughly 1,100 compounds were called active. These entries were drawn from the full list. Potency and affinity values are given separately. Values without a mark were called inactive. How the calls were made is not given here.
Assay: cell viability loss from selected hits – cytotoxicity control for SV40 T antigen inhibitor project, dose response (AID 2102);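 further: cells exposed to compounds for 72 hours; 100% = mean of untreated cell control wells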
Settings: Host cell viability cytotoxicity counter-screen; series mostly up to 50 µM; viability: at the top concentration

| SMILES | viability [%] |
| --- | --- |
| COc1ccc(NC2CCCN(C(=O)CSc3ccccc3)C2)cc1 (stereo unspecified) | 92.6 |
| CCOC(=O)C1=C(O)/C(=C\c2ccc(O)c(OCC)c2)N=C1C | 118 |
| O=C1NC(=O)C(c2ccccc2[N+](=O)[O-])=C1Nc1ccc(O)c(Cl)c1 | 89.1 |
| O=c1oc2ccccc2c2oc3cc(O)c(O)cc3c12 | 106 |
| COc1cc(/C=N/NC(=O)C2=NNC(=O)C2C)ccc1O (stereo unspecified) | 99.6 |
| O=C(c1nnsc1S(=O)c1ccc(Cl)cc1)N1CCOCC1 (stereo unspecified) | 86.6 |
| CN(C)c1ccc(NC(=O)CN2CCN(CC(=O)Nc3ccc(F)cc3)CC2)cc1 | 99.9 |
| CCOc1cc(/C=C2\NC(=S)N(c3c(C)n(C)n(-c4ccccc4)c3=O)C2=O)ccc1O | 106 |
| O=S(=O)(NC1=NCCCCC1)c1ccc2sc(NS(=O)(=O)c3ccc4ccccc4c3)nc2c1 | 88.3 |
| COc1cc(/C=C2\S/C(=N/S(=O)(=O)c3ccc(C)cc3)NC2=O)c([N+](=O)[O-])cc1OC | 107 |
| O=S(=O)(Nc1ccc(O)cc1)c1cccc2cccnc12 | 87.8 |
| O=C(c1ccco1)N1CCN(C(=S)Nc2ccc(F)c(Cl)c2)CC1 | 83.2 |
| CN(C)c1ccc(NC(=O)c2ccc(N3CCOCC3)nc2)cc1 | 95.9 |
| COc1cc(C(c2c(C)[nH][nH]c2=O)c2c(C)[nH][nH]c2=O)ccc1OC(=O)c1cccc([N+](=O)[O-])c1 | 122 |
| CCOC(=O)C1(C)C=C(Nc2ccc(O)cc2)C(=O)N1c1ccc(O)cc1 (stereo unspecified) | 96.8 |
| Cn1c(=O)oc2cc(S(=O)(=O)Nc3ccc(O)cc3)ccc21 | 84.3 |
| CN(C)c1ccc(NC(=O)CSc2nnc(-c3ccco3)c(-c3ccco3)n2)cc1 | 90.5 |
| N/C(=N\N=C\c1ccc(O)c(O)c1)c1nonc1N | 95.9 |
| COc1cc(/C(C)=N/NC(=O)Cc2c(C)[nH][nH]c2=O)ccc1O | 96.4 |
| CN=c1scc(C)n1/N=C/c1ccc(O)cc1 | 102 |
| CC1=C(C(=O)c2ccccc2)C(c2ccc(O)cc2)NC(=S)N1 (stereo unspecified) | 109 |
| Nc1nc2ccc(O)cc2s1 | 104 |
| Cc1cc2c(n1-c1ccc(C(=O)O)cc1)CCCCC2 | 92.3 |

| SMILES | viability [%] |
| --- | --- |
| O=C(c1cccc(-c2ccc(O)cc2)c1)N1CCOCC1 | 106 |
| CC(=O)Nc1ccc(S(=O)(=O)Nc2nc3ccccc3nc2Nc2ccc(O)cc2)cc1 | 92 |
| CCOc1cc(/C=N\NC(=O)CC(=O)NCCc2ccccc2)ccc1O | 93.8 |
| Cc1cc(=O)[nH]c(N/N=C/c2c[nH]c3ccccc23)n1 | 122 |
| CCn1cnc2cc(NCc3ccc(N(C)C)cc3)ccc21 | 107 |
| C/C(=N\NC(=O)CSc1nc2ccccc2o1)c1ccc(O)cc1 | 86.8 |
| Cc1cccc(N2NC(=O)/C(=C/c3ccc(-c4ccc(Cl)c(C(=O)O)c4)o3)C2=O)c1 | 104 |
| C=CCn1c(SCC(=O)c2ccc(O)c(O)c2)nnc1-c1ccccc1OC | 83.6 |
| COc1cc(/C=N/NC(=O)c2cc(C3CC3)[nH]n2)ccc1O | 105 |
| COCCCNC(=S)N/N=C/c1ccc(O)cc1O | 89.5 |
| Nc1c(O)cccc1C(=O)O | 106 |
| NC(=O)N/N=C/c1c(Sc2nnnn2-c2ccccc2)nc2ccccn2c1=O | 87.2 |
| COc1ccc2c(c1OC)C(=O)N(c1ccc(O)cc1)C2 | 95.8 |
| O=C1CCCC2=C1Sc1ccccc1N2 | 100 |
| CCSC1(SCC)N=C(N)C2(C#N)C(c3ccc(OC)c(OC)c3OC)C12C#N (stereo unspecified) | 90.3 |
| COc1cc(/C=N/NC(=O)c2nc(C)cc(C)n2)ccc1O | 103 |
| Cc1nonc1C(=O)N/N=C/c1ccc(O)c(O)c1 | 109 |
| CC(=O)NCCc1c[nH]c2ccc(O)cc12 | 108 |
| COc1ccccc1N1CSC2=C(C#N)C(c3ccc(SC)cc3)CC(=O)N2C1 (stereo unspecified) | 104 |
| COc1cc(/C=N/NS(=O)(=O)c2ccc(Br)cc2)ccc1O | 103 |
| CC(=O)c1ccc2c(c1)C1C=CCC1C(C(=O)O)N2 (stereo unspecified) | 102 |
| Nc1cc(C(=O)O)c(N)c2c1C(=O)c1ccccc1C2=O | 94.8 |
| C=CCSC1=NC(=O)/C(=C/c2cccs2)S1 | 96 |

| SMILES | viability [%] |
| --- | --- |
| CN1CCC/C1=C/C=C1\SC(=S)NC1=O | 108 |
| N=C1/C(=C\c2ccc(SCc3ccco3)o2)C(=O)N=C2SC=NN12 | 102 |
| CCCC1=NN2C(=N)/C(=C\c3ccc(SCc4ccco4)o3)C(=O)N=C2S1 | 93.2 |
| CSC1=NSC2=NC(=O)/C(=C\c3coc4ccccc4c3=O)C(=N)N12 | 90.3 |
| CN(C)c1ccc(NC(=O)CN2CCC(N3CCCCC3)CC2)cc1 | 106 |
| N#C/C(=C\c1coc2ccc(O)cc2c1=O)C(=O)Nc1nc2ccccc2s1 | 110 |
| O=c1c2cc(O)c(O)cc2oc2cc(O)c(C3OC(CO)C(O)C(O)C3O)c(O)c12 (stereo unspecified) | 99.3 |
| CCOc1cc(NC2CS(=O)(=O)CC2O)c(OCC)cc1NC(=O)c1ccccc1 (stereo unspecified) | 81.7 |
| CC1(C)CC(=O)C(C=Nc2ccc(O)cc2)=C(O)C1 | 95.6 |
| O=c1c2c3c(sc2n2c(=S)[nH]nc2n1-c1ccccc1)CCC3 | 88.7 |
| COc1ccc(-n2c(=O)c3c4c(sc3n3c(=S)[nH]nc23)CCC4)cc1 | 81.5 |
| COCCCn1c(=O)c2ccccc2n2c(=S)[nH]nc12 | 94.7 |
| OCc1ccccc1SSc1ccccc1CO | 82.2 |
| O=C(O)CCNc1ccc(NCCC(=O)O)c2c1C(=O)c1ccccc1C2=O | 87.2 |
| Oc1ccc(-c2nc3ccccn3c2NCc2ccco2)cc1 | 110 |
| Oc1ccc2ccccc2c1C=Nc1ccc(N2CCOCC2)cc1 | 100 |
| Cc1ccc(-n2nnnc2C(Cl)(Cl)c2nnnn2-c2ccc(C)cc2)cc1 | 93.8 |
| c1ccc(-c2ccc3c(c2)NCCN3)cc1 | 109 |
| Oc1ccc(/C=N/NC(=S)Nc2cccnc2)cc1 | 109 |
| CCCCC1(C)OC(=O)C(=Cc2ccc(-c3ccc(Cl)c(C(=O)O)c3)o2)C(=O)O1 (stereo unspecified) | 97.5 |
| O=c1c2ccccc2sn1-c1cc(S(=O)(=O)N2CCOCC2)ccc1N1CCCC1 | 89.4 |
| Nc1nc2ccc(S(=O)(=O)N3CCCCC3)cc2s1 | 82.8 |
| O=C(O)c1ccccc1NS(=O)(=O)c1cccc(-n2sc3ccccc3c2=O)c1 | 115 |

| SMILES | viability [%] |
| --- | --- |
| C[C@]12CC[C@@H]3c4cc(O)c(O)cc4CC[C@H]3[C@@H]1CC[C@@H]2O | 86.2 |
| O=C(Nc1ccc(O)cc1)c1ccc(NC(=O)C2CCCO2)cc1 (stereo unspecified) | 113 |
| COc1cc([N+](=O)[O-])ccc1NC(=O)Oc1ccc(NC(C)=O)cc1 | 111 |
| O=C1CC(=O)N(Cc2ccco2)C(=O)N1 | 92.7 |
| COc1ccc(NCC(O)Cn2cnc3c2c(=O)n(C)c(=O)n3C)cc1 (stereo unspecified) | 87.5 |
| CCN(CC)c1ccc(NC(=O)COC(=O)c2ccc3ccccc3n2)cc1 | 107 |
| COc1cc(/C=c2\sc3n(c2=O)CCCN=3)ccc1O | 113 |
| Cc1nn(CC(=O)Nc2ccc(N(C)C)cc2)c(C)c1[N+](=O)[O-] | 90 |
| Cc1cc(=O)oc2c(N)c(O)ccc12 | 112 |
| Cc1cc(C)c2c(c1)NC(C(=O)O)C1CC=CC21 (stereo unspecified) | 101 |
| CCOc1cc(/C=N/Nc2ncnc(Cl)c2N)ccc1O | 93.8 |
| O=c1cc(-c2ccc(O)c(O)c2)oc2c(C3O[C@H](CO)[C@@H](O)[C@H](O)[C@H]3O)c(O)cc(O)c12 (stereo partly specified) | 98.5 |
| O=c1cc(-c2ccc(O)c(O)c2)oc2cc(O)c(C3OC(CO)C(O)C(O)C3O)c(O)c12 (stereo unspecified) | 97.3 |
| COc1cc(/C=N\NC(=O)CNC(=O)c2cccc([N+](=O)[O-])c2)ccc1O | 97.5 |
| Nc1ccc(OCCCc2c(N)nc(N)nc2N)cc1 | 110 |
| COc1ccccc1NC(=O)Oc1ccc(NC(=O)c2ccco2)cc1 | 101 |
| Cc1cccc(/C=N/n2c(-c3ccncc3)n[nH]c2=S)c1 | 92.2 |
| S=c1[nH]nc(-c2ccc(Cl)cc2)n1/N=C/C=C/c1ccco1 | 93 |
| Oc1ccc(-c2cn3ccccc3n2)cc1O | 136 |
| C1=Cc2ccccc2Nc2ccccc21 | 109 |
| C[C@@H]1O[C@@H](OC2C(O)C(OCCc3ccc(O)c(O)c3)OC(CO)C2OC(=O)/C=C/c2ccc(O)c(O)c2)[C@H](O)[C@H](O)[C@H]1O (stereo partly specified) | 99.6 |
| CCOc1cc(/C=C2\N=C3CCCCCN3C2=O)ccc1O | 107 |
| Cc1nc(N)sc1N=Nc1c(C)n(C)n(-c2ccccc2)c1=O | 103 |

| SMILES | viability [%] |
| --- | --- |
| O=Cc1sc(=O)n(Cc2cccc(C(=O)O)c2)c1Cl | 102 |
| CN=c1scc(C)n1/N=C/c1ccc(O)cc1O | 83.5 |
| CC(C)(C)OC(=O)N/N=C/c1ccc(N2CCOCC2)s1 | 105 |
| O=C(CSc1nc2ccccc2c(=O)[nH]1)c1ccc(O)c(O)c1 | 91.3 |
| O=C(O)c1cc(S(=O)(=O)O)cc(Nc2c3ccccc3nc3ccccc23)c1O | 104 |
| CN(C)c1ccc(NC(=O)CSc2nnc(-c3cnccn3)n2C)cc1 | 103 |
| O=C1Nc2ccccc2/C1=N\N=C\c1ccc(O)c(O)c1 | 82.8 |
| CN(C)c1ccc(Nc2cc(Cl)ncn2)cc1 | 83.5 |
| C/C(CC(=O)Nc1ccc(N(C)C)cc1)=N\NC(=O)c1ccc(Cl)cc1Cl | 96.1 |
| O=C(N/N=C/c1ccc(O)c(O)c1)c1cccc(S(=O)(=O)N2CCCC2)c1 | 107 |
| COc1ccc(/C=N\NC(=O)c2ccc(=O)[nH]n2)cc1O | 124 |
| N=C1/C(=C/c2ccc(Br)o2)C(=O)N=C2SC(CC(=O)N3CCCC3)=NN12 | 93.3 |
| CN1CN(C)c2cccc3cccc1c23 | 102 |
| CCOc1ccc(S(=O)(=O)Nc2cc(Sc3ncn[nH]3)c3oc(=O)sc3c2)cc1 | 80.8 |
| COc1ccc(C2=CC3=C(Br)C(=O)C(C)(OC(=O)c4ccc(Cl)nc4)C(=O)C3=CO2)cc1 (stereo unspecified) | 90.3 |
| CCOc1ccccc1NC(=S)N1CCN(c2ccc(O)cc2)CC1 | 93.7 |
| O=C(NC(=S)N1CCN(c2ccc(O)cc2)CC1)c1cccs1 | 105 |
| COc1cc(/C=N/NC(=O)CNC(=O)c2ccco2)ccc1O | 124 |
| O=C(COc1cccnc1[N+](=O)[O-])c1ccc(Cl)s1 | 134 |
